In PubChem BioAssay AID1159580 (chemical genetic matrix, 2015):
Where “and” joins values, the source holds several entries; their conditions need not be identical. Equal entries are not always repeated. Hit rate of the full screen: of about 5,500 compounds, about 2,000 (36%) were called active. Another 18% or so got no clear call; they are omitted. No stated cut-off is given here; in the data, active means normalized growth mostly below about 0.91 (no sharp cut-off); inconclusive means no clear call, values can overlap the other calls; inactive means mostly above about 0.92. This is one part of the list.

Assay: chemical genetic growth profiling, strain panel (AID 1159580);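 further: tested at 20 µM; growth read once vehicle control cultures reached saturation at 30 °C; 1 = growth at the plate median or of vehicle wells; lower values mean less growth of the strain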
Conditions: S. cerevisiae deletion strains, growth OD

Measured: normalized growth

CC(C)=CCC[C@](C)(O)C1CC=C(C)CC1 (stereo partly specified)
inactive: locus YAL021C, strain ccr4, hits give low values 0.958 | locus YAL026C, strain drs2, hits give low values 0.987 | locus YAL030W, strain snc1, hits give low values 0.994 | locus YBL061C, strain skt5, hits give low values 0.98 | locus YBR009C, strain hhf1, hits give low values 0.996 | locus YBR021W, strain FUR4, hits give low values 0.966 | locus YBR023C, strain chs3, hits give low values 0.981 | locus YBR171W, strain sec66, hits give low values 0.967 | locus YBR229C, strain ROT2, hits give low values 1.02 | locus YBR231C, strain swc5, hits give low values 1 | locus YBR279W, strain paf1, hits give low values 0.99 | locus YCL011C, strain gbp2, hits give low values 0.979 | locus YCL016C, strain dcc1, hits give low values 0.992 | locus YCL029C, strain bik1, hits give low values 1 | locus YCL061C, strain MRC1, hits give low values 0.982 | locus YCL069W, strain vba3, hits give low values 0.987 | locus YCR088W, strain abp1, hits give low values 0.986 | locus YDL005C, strain med2, hits give low values 0.971 | locus YDL035C, strain GPR1, hits give low values 0.984 | locus YDL040C, strain nat1, hits give low values 1 | locus YDL074C, strain BRE1, hits give low values 0.995 | locus YDL101C, strain DUN1, hits give low values 1.02 | locus YDL134C, strain PPH21, hits give low values 1.02 | locus YDL185W, strain tfp1, hits give low values 0.987 | locus YDL192W, strain arf1, hits give low values 0.969 | locus YDR001C, strain nth1, hits give low values 0.994 | locus YDR069C, strain doa4, hits give low values 0.995 | locus YDR101C, strain arx1, hits give low values 0.976 | locus YDR137W, strain rgp1, hits give low values 0.972 | locus YDR159W, strain sac3, hits give low values 1 | locus YDR162C, strain NBP2, hits give low values 1.04 | locus YDR195W, strain ref2 1 | locus YDR297W, strain sur2, hits give low values 1.01 | locus YDR318W, strain mcm21, hits give low values 1 | locus YDR334W, strain swr1, hits give low values 0.985 | locus YDR335W, strain msn5, hits give low values 0.984 | locus YDR388W, hits give low values 1 | locus YDR392W, strain spt3, hits give low values 0.906 | locus YDR502C, strain sam2, hits give low values 0.973 | locus YEL003W, strain gim4, hits give low values 0.983 | locus YEL037C, strain rad23, hits give low values 0.978 | locus YEL061C, strain CIN8 (second series), hits give low values 0.983 | locus YEL061C, strain CIN8, hits give low values 1.02 | locus YER015W, strain faa2, hits give low values 0.987 | locus YER016W, strain bim1, hits give low values 0.987 | locus YER110C, hits give low values 0.982 | locus YER111C, strain swi4, hits give low values 0.969 | locus YER155C, strain BEM2 (second series), hits give low values 0.985 | locus YER155C, strain BEM2, hits give low values 1.02 | locus YER167W, strain BCK2, hits give low values 1.01 | locus YFR010W, strain ubp6, hits give low values 0.976 | locus YGL078C, strain dbp3, hits give low values 0.97 | locus YGL086W, strain mad1, hits give low values 0.976 | locus YGL167C, strain pmr1, hits give low values 0.982 | locus YGL173C, strain kem1, hits give low values 0.981 | locus YGL227W, strain vid30, hits give low values 0.981 | locus YGL240W, strain doc1, hits give low values 0.994 | locus YGL248W, strain PDE1, hits give low values 1.02 | locus YGL253W, strain hxk2, hits give low values 0.959 | locus YGR135W, strain pre9, hits give low values 1.01 | locus YGR252W, strain gcn5, hits give low values 0.962 | locus YHR013C, strain ard1, hits give low values 0.997 | locus YHR027C, strain rpn1, hits give low values 0.999 | locus YHR030C, strain SLT2, hits give low values 1.02 and 1 | locus YHR079C, strain IRE1 (second series), hits give low values 0.98 | locus YHR079C, strain IRE1, hits give low values 0.988 | locus YHR094C, strain hxt1, hits give low values 0.985 | locus YHR129C, strain ARP1, hits give low values 1.02 | locus YHR142W, strain chs7, hits give low values 0.953 | locus YHR200W, strain rpn10, hits give low values 1 | locus YIL066C, strain RNR3, hits give low values 1.02 | locus YIL073C, strain SPO22, hits give low values 1.02 | locus YIL125W, strain kgd1, hits give low values 0.997 | locus YIR030C, strain dcg1, hits give low values 0.991 | locus YJL092W, strain hpr5, hits give low values 0.958 | locus YJL095W, strain BCK1 (second series), hits give low values 0.976 | locus YJL095W, strain BCK1, hits give low values 1.04 and 0.993 | locus YJL115W, strain asf1, hits give low values 0.988 | locus YJL129C, strain trk1, hits give low values 0.973 | locus YJL134W, strain LCB3, hits give low values 1.01 | locus YJL154C, strain vps35, hits give low values 0.995 | locus YJL164C, strain tpk1, hits give low values 1 | locus YJL166W, strain qcr8, hits give low values 0.989 | locus YJL168C, strain set2, hits give low values 0.987 | locus YJL187C, strain SWE1 (second series), hits give low values 1.03 | locus YJL187C, strain SWE1, hits give low values 0.987
